{"source": "PubChem BioAssay AID624300", "about": "(Southern Research Specialized Biocontainment Screening …, 2012)", "note": "Among all 2,400 compounds or so, about 360 (15%) were called active.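 Rule for the calls: active = viability falls under 70% at one or more tested concentrations, taken as toxicity; inactive = viability stays over 70% at every dose.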 A selection follows. Entries with a potency or affinity are not part of this list.", "data": [{"experiment": "HeLa cell cytotoxicity, dose response, cytotoxicity control for MgcRacGAP inhibitor project (AID 624300);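 note: 100% = median of untreated control wells on the same plate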", "conditions": "CellTiter-Glo luminescence, 24 h; series mostly up to 100 µM; viability: at the top concentration", "values": [{"smiles": "N#CC1=C(S)N(c2ccccc2)C(c2ccc(-c3cccc(Cl)c3)o2)NC1=O", "note": "(centres undefined)", "viability": "97.1% (inactive)"}, {"smiles": "COc1ccccc1N1CCN(CCCOc2ccc(F)cc2)CC1", "viability": "87.8% (inactive)"}, {"smiles": "Cc1cccc(-c2n[nH]c(=S)n2/N=C/c2ccco2)c1", "viability": "101% (inactive)"}, {"smiles": "COc1ccc(CNc2ccc(N3CCN(C(C)=O)CC3)cc2)cc1OC", "viability": "94.6% (inactive)"}, {"smiles": "CCOc1cc(CNc2ccc3c(c2)OCCO3)cc(Br)c1OCC(N)=O", "viability": "101% (inactive)"}, {"smiles": "COc1cc(CNc2ccc(N3CCOCC3)cc2)cc(Br)c1OC", "viability": "96.3% (inactive)"}, {"smiles": "CCOc1cc(CNc2ccc(N3CCOCC3)cc2)cc(Br)c1OCC", "viability": "99.3% (inactive)"}, {"smiles": "O=C(Cn1cnc([N+](=O)[O-])n1)N/N=C/c1ccc(O)cc1O", "viability": "103% (inactive)"}, {"smiles": "O=S(=O)(c1ccccc1)N1N=C(c2ccc(O)cc2)CC1c1ccco1", "note": "(centres undefined)", "viability": "82.5% (inactive)"}, {"smiles": "CN(C)c1ccc(NC(=O)c2ccc3nsnc3c2)cc1", "viability": "103% (inactive)"}, {"smiles": "O=C(c1ccccc1)N1CCN(C2CCCCC2)CC1", "viability": "99% (inactive)"}, {"smiles": "COc1ccc(/C=N/n2c(-c3n[nH]c4c3CCC4)n[nH]c2=S)c(OC)c1OC", "viability": "113% (inactive)"}, {"smiles": "Nc1n[nH]c(N)c1N=Nc1ccc2c(c1)OCO2", "viability": "98.6% (inactive)"}, {"smiles": "O=C(CSc1ccc2ccccc2c1)N1CCN(c2ccc(O)cc2)CC1", "viability": "114% (inactive)"}, {"smiles": "Oc1ccc(NC(=S)Nc2ccc(F)cc2)cc1", "viability": "99.5% (inactive)"}, {"smiles": "Oc1ccc(NC(=S)N=Nc2c(O)[nH]c3ccccc23)cc1", "viability": "87% (inactive)"}, {"smiles": "Oc1ccc(N2CCN(Cc3cc4c(cc3Br)OCCO4)CC2)cc1", "viability": "110% (inactive)"}, {"smiles": "CC1CCN(CC(=O)Nc2ccc(S(=O)(=O)NC3CC3)cc2)CC1", "viability": "98.4% (inactive)"}, {"smiles": "Cc1ccc(NC(=O)NC(=O)CN2CCN(c3ccc(O)cc3)CC2)c(C)c1", "viability": "98.6% (inactive)"}, {"smiles": "CN(c1ccc(O)cc1)c1nc(-c2cccs2)cs1", "viability": "82% (inactive)"}, {"smiles": "COc1ccc(CNC(=O)CN(C)Cc2ccc(C(C)(C)C)cc2)cc1", "viability": "87.3% (inactive)"}, {"smiles": "CN1CCN(C=NC2=NN(c3cccc(C(F)(F)F)c3)CC2)CC1", "viability": "89.4% (inactive)"}, {"smiles": "CCOC(=O)c1[nH]c(=S)n(Cc2ccccc2)c1C(=O)OCC", "viability": "97.3% (inactive)"}, {"smiles": "CN(C)c1ccc(NC(=O)COC(=O)c2ccc3c(c2)OCO3)cc1", "viability": "99.3% (inactive)"}, {"smiles": "COC(=O)C1CCN(C(=O)COC(=O)/C=C/c2ccc(O)c(OC)c2)CC1", "viability": "99.1% (inactive)"}, {"smiles": "CSc1nc(/C=C2\\C=Nc3ccccc32)c(O)n1C", "viability": "90.1% (inactive)"}, {"smiles": "CCOC(=O)C1CCCN(C(=S)Nc2ccc(Nc3ccccc3)cc2)C1", "note": "(centres undefined)", "viability": "98.2% (inactive)"}, {"smiles": "CN(C)c1ccc(-n2cccc2/C=C/[N+](=O)[O-])cc1", "viability": "110% (inactive)"}, {"smiles": "COc1ccc(-n2cnc(=S)[nH]c2=S)cc1", "viability": "93% (inactive)"}, {"smiles": "COc1ccc(NC2CCCN(C(=O)c3ccccc3-c3ncc[nH]3)C2)cc1", "note": "(centres undefined)", "viability": "99.3% (inactive)"}, {"smiles": "CCN1CCN(CCOc2cccc(Cl)c2Cl)CC1", "viability": "98.5% (inactive)"}, {"smiles": "COc1ccc(NC(=O)c2cc3ccc(O)cc3o/c2=N\\O)cc1", "viability": "101% (inactive)"}, {"smiles": "Cc1sc2ncnc(Nc3ccc(O)cc3)c2c1C", "viability": "103% (inactive)"}, {"smiles": "CCN(CC)S(=O)(=O)c1cccc(C(=O)N/N=C/c2ccc(OC)c(O)c2)c1", "viability": "106% (inactive)"}, {"smiles": "Cc1c(O)ccc2c3c(c(=O)oc12)CCCC3", "viability": "98% (inactive)"}, {"smiles": "Cc1ccc2c(c1)C(C)CC(C)(C)N2C(=O)CN1CCN(C)CC1", "note": "(centres undefined)", "viability": "98.5% (inactive)"}, {"smiles": "O=c1c(-c2cccc(Cl)c2)c[nH]n1-c1ccccc1", "viability": "84.1% (inactive)"}, {"smiles": "O=c1c(-c2ccccc2Cl)c[nH]n1-c1ccccc1", "viability": "89.8% (inactive)"}, {"smiles": "Cc1ccc(OC(=O)CCC(=O)Nc2ccc(C)c(C)c2)cc1", "viability": "104% (inactive)"}, {"smiles": "COc1cc(/C=C/C(=O)OCC(=O)NC(=O)NC(C)C)ccc1O", "viability": "94.6% (inactive)"}, {"smiles": "COc1ccc(N2CCN(C(=O)CCCn3nnnc3CN3CCOCC3)C(C)C2)cc1", "note": "(centres undefined)", "viability": "98.7% (inactive)"}, {"smiles": "O=C1/C(=C\\c2ccc(O)cc2)SC(=S)N1/N=C/c1ccc(O)cc1", "viability": "88.5% (inactive)"}, {"smiles": "Cc1cc(O)ccc1N=Cc1c(C(F)(F)F)[nH][nH]c1=O", "viability": "96.6% (inactive)"}, {"smiles": "Nc1ccc2c(c1)OCCOCCOCCOCCOCCO2", "viability": "97.6% (inactive)"}, {"smiles": "Oc1ccccc1CNc1ccc2c(c1)OCCO2", "viability": "99.8% (inactive)"}, {"smiles": "Nc1ccc2nc(CCCCc3nc4ccccc4[nH]3)[nH]c2c1", "viability": "96.5% (inactive)"}, {"smiles": "CCOC(=O)c1cc(NCc2cccs2)ccc1N1CCOCC1", "viability": "95.5% (inactive)"}, {"smiles": "CN1CCN(/N=C/c2nc(-c3ccccc3)n3ccccc23)CC1", "viability": "103% (inactive)"}, {"smiles": "CN(C)c1ccc(Nc2ccc([N+](=O)[O-])cn2)cc1", "viability": "109% (inactive)"}, {"smiles": "c1cc(CNc2ccc3c(c2)OCCO3)ccn1", "viability": "105% (inactive)"}, {"smiles": "Cc1ccc(CN2CCN(Cc3ccco3)CC2)cc1", "viability": "92.4% (inactive)"}, {"smiles": "CN1CCCN(Cc2ccccc2C(F)(F)F)CC1", "viability": "96.8% (inactive)"}, {"smiles": "Cc1ccc(NC(=O)CN(C)C2CCCCC2)cc1Cl", "viability": "122% (inactive)"}, {"smiles": "CN1C(=O)NC(c2ccc(O)cc2)C2=C1CN(c1ccc(O)cc1)C2=O", "note": "(centres undefined)", "viability": "111% (inactive)"}, {"smiles": "COc1ccc(/C=N/NC(=O)c2cccc(S(=O)(=O)N3CCCC3)c2)cc1O", "viability": "98.2% (inactive)"}, {"smiles": "CN(C)c1cc(NC(=O)CN2CCCC2)c2ccccc2n1", "viability": "91.6% (inactive)"}, {"smiles": "CCOc1ccc(CNC2CCCc3ccccc32)cc1", "note": "(centres undefined)", "viability": "87% (inactive)"}, {"smiles": "Nc1ccn([C@@H]2O[C@H](CNCC3=CCOc4ccc(O)cc43)[C@@H](O)[C@H]2O)c(=O)n1", "viability": "103% (inactive)"}, {"smiles": "O=C(c1cc(C2CC2)nn1-c1ccccc1)N1CCN(c2ccc(O)cc2)CC1", "viability": "106% (inactive)"}, {"smiles": "O=C(c1ccccc1)c1ccc(C(=O)N2CCN(c3ccc(O)cc3)CC2)cc1", "viability": "91.1% (inactive)"}, {"smiles": "O=C(CN1CCCCCC1)Nc1nc2ccccc2s1", "viability": "92.9% (inactive)"}, {"smiles": "Cc1ccc(NC(=O)CN2CCC(Cc3ccccc3)CC2)cc1S(=O)(=O)N(C)C", "viability": "82.5% (inactive)"}, {"smiles": "Cn1c(N2CCOCC2)c(/C=N/O)c2ccccc21", "viability": "95.4% (inactive)"}, {"smiles": "CN(C)/N=C/c1ccc(N2CCOCC2)cc1", "viability": "99.3% (inactive)"}, {"smiles": "COc1ccc(NC(=S)NNS(=O)(=O)c2ccc3ccccc3c2)c(OC)c1", "viability": "103% (inactive)"}, {"smiles": "O=C(NC(=S)N1CCN(c2ccc(O)cc2)CC1)c1ccco1", "viability": "98.4% (inactive)"}, {"smiles": "COc1cccc(N2CC(C(=O)Oc3ccc4ccccc4c3)CC2=O)c1", "note": "(centres undefined)", "viability": "102% (inactive)"}, {"smiles": "COc1ccc(Cn2nnnc2C(c2cccnc2)N2CCN(c3ccc(O)cc3)CC2)cc1", "note": "(centres undefined)", "viability": "94.8% (inactive)"}, {"smiles": "CC1(C)CC(=O)C=C(Nc2ccc(O)cc2)C1", "viability": "100% (inactive)"}, {"smiles": "CC1(C)CC(=O)C(C=Nc2ccc(O)cc2)=C(O)C1", "viability": "102% (inactive)"}, {"smiles": "Cc1ccc(/C=N/Nc2ccc(Cl)c(C(=O)O)c2)s1", "viability": "97.3% (inactive)"}, {"smiles": "CCN(CC(=O)Nc1ccc(S(=O)(=O)N2CCCC2)cc1)CC(=O)Nc1cccc(OC)c1", "viability": "98.4% (inactive)"}, {"smiles": "O=[N+]([O-])c1ccc(Oc2cccc3cccnc23)c([N+](=O)[O-])c1", "viability": "100% (inactive)"}, {"smiles": "Nc1cc(SCc2ccc([N+](=O)[O-])cc2)ncn1", "viability": "98.7% (inactive)"}]}]}
